Source: PubChem BioAssay
RE007 growth inh – less growth of the S. pombe RE007 Vpr strain | hit rate 0.21% among 360,000 | Potency, µM (top dose mostly 92.2 µM), without a hit: at the highest dose activity change, negative = less growth, most hits filed as inhibitors | AID 651644 | S. pombe RE007 Vpr strain, BacTiter-Glo ATP luminescence, 24 h; active means well fitted falling curve with a large enough effect; inconclusive means small, poorly fitted or top-dose-only effect; inactive means no such curve, though single readings can be large or run the other way; further: potency means the concentration at half of the fitted maximal effect; on the % scale 0 is the no-effect control and ±100 the full control effect; nearly all actives have a fitted effect of over 50% in size
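Fission yeast strain RE007, carrying one chromosomally integrated HIV-1 vpr copy, was seeded at OD 0.01 in PMG+AL medium with 23 nL pinned compound. After 24 h at 30 °C and 99% humidity, viability was read by BacTiter-Glo luminescence.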
LmPK inhibitor – blocks Leishmania mexicana pyruvate kinase activity; Potency, µM (highest dose often 57.5 µM), for the others: top-dose activity change, negative = inhibition, hits mostly inhibitors; purified LmPK, Kinase-Glo ATP luminescence, 1 h; hit rate 0.37% among 290,000; Q27686; further: potency means the concentration at half of the fitted maximal effect; on the % scale 0 is the no-effect control and ±100 the full control effect
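Purified LmPK (0.1 nM) converted ADP (0.1 mM) to ATP with PEP (0.5 mM) in imidazole buffer pH 7.2 with KCl and MgCl2, 1 h at room temperature. ATP was read by Kinase-Glo luminescence; data normalized to uninhibited and no-enzyme controls.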
FBPA Giardia inh – Giardia lamblia aldolase inhibition; A8B2U2; purified Giardia FBPA; Potency, µM (series often up to 59.6 µM), without a hit: at the top dose activity, negative = inhibition, usual class: inhibitors; hit rate 0.71% among 290,000; AID 2451; further: potency means the concentration at half of the fitted maximal effect; on the % scale 0 is the no-effect control and ±100 the full control effect; nearly all actives have a fitted effect of over 55% in size
Target sequence (A8B2U2 whole entry, looked up): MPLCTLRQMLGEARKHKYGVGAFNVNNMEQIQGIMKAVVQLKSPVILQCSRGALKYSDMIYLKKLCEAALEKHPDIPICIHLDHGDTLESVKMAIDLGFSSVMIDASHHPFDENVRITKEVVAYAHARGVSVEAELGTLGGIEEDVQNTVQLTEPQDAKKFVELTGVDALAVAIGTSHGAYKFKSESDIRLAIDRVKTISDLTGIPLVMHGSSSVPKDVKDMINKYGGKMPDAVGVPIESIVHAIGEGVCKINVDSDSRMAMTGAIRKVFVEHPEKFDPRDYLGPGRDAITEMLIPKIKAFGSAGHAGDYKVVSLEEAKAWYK
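40 nM FBPA preincubated 10 min at RT with compound (up to 57.5 uM final), then substrate plus GAPDH/TPI/NAD/arsenate coupling and diaphorase/resazurin added. Fluorescence read after 20 min at RT, 525/598 nm.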
TbPYK inhibitor – T. brucei pyruvate kinase inhibition; Q57TT1; TbPYK enzyme, Kinase-Glo Plus ATP luminescence, 45 min; Potency, µM (series often up to 76.8 µM), for inactives: top-dose activity, negative = inhibition, most hits filed as inhibitors; hit rate 0.12% among 410,000; further: potency means the concentration at half of the fitted maximal effect; on the % scale 0 is the no-effect control and ±100 the full control effect; nearly all actives have a fitted effect of over 50% in size
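Activity of T. brucei pyruvate kinase was followed by Kinase-Glo Plus luminescence after the enzyme reacted 45 min at room temperature with 130 uM ADP (final) and substrate. Test compounds were added before ADP at multiple concentrations.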
Cycloheximide cs – affects cycloheximide protein synthesis inhibition readout, counter-screen | cell reporter, cycloheximide protein synthesis inhibition counterscreen | max response, % | hit rate 12% among 300,000; in the data active means max response mostly above about 13%, no sharp cut-off; inactive means mostly below about 14%; further: read at 38.3 µM for the half of the compounds with a filed dose; 0% is about no effect
Shiga toxin inh – blocks Shiga toxin action in Vero cells. Vero cells, Shiga toxin protein synthesis inhibition reporter. hit rate 9.2% among 290,000. inhibition, % at 38.7 µM; in the data active means inhibition mostly above about 28%, no sharp cut-off; inactive means mostly below about 43%; further: 0% is about no effect
* = called active by the depositor; ? = inconclusive; . = no result shown; + = active, no number; [ ] = remark or other dose. This excerpt belongs to a sample that is enriched for hits. Unless noted, the call rests on the fitted dose curve; in most records, active means well fitted curve in the direction sought with a large enough effect; inconclusive means small, poorly fitted or top-dose-only effect, or another doubt; inactive means no such curve, though single readings can be large; an effect the other way counts as inactive or inconclusive.

SMILES	RE007 growth inh	LmPK inhibitor	FBPA Giardia inh	TbPYK inhibitor	Cycloheximide cs	Shiga toxin inh
O=C(N/N=C/c1cccc([N+](=O)[O-])c1)c1c[nH]c2ccccc12	-3%	1%	-14%	5%	34*	79*
COc1ccc(CCNC(=O)CN(c2ccccc2)S(=O)(=O)N(C)C)cc1OC	.	.	.	0%	.	.
C[N+](C)(C)CCN1C(=O)CSC1=O	6%	-4%	-1%	-10%	-3	-5
Cc1cc(C)n2nc(NCc3ccccc3)nc2n1	-8%[3.69 µM]	2%	9%	.	16	37
Cc1ccc(NC(=O)CSc2nc(C)c(C)c(C)n2)c([N+](=O)[O-])c1	0%	-2%	-9%	-15%	3	-11
Cc1ccccc1Nc1n[nH]c(=S)s1	-12%	.	.	?	.	.
COc1cccc(/C=N/NC(=O)C(=O)N2CCCCCC2)c1O	0%	-14%	.	-10%	21*	15
COc1c(O)ccc(/C=N/NC(=O)c2ccc3c(c2)OCCO3)c1[N+](=O)[O-]	-18%	1%	0%	3%	21*	52*
CC(CC(=O)Nc1ccc2c(c1)OCO2)c1ccccc1 (stereo unspecified)	-24%	0%	-1%	-2%	15*	57
CC(=C/c1ccccc1)/C=N/n1c(C)n[nH]c1=S	-1%	3%	20%	2%	30*	47
CC(C)(C)NC(=O)CSc1ncnc2c1cnn2-c1ccccc1	-18%	-4%	-3%	9%	30*	32
CCOc1ccccc1OCCCOc1ccc(C)cc1Cl	-18%	-8%	2%	-8%	23*	62*
O=C(c1cc(-c2ccc(Cl)cc2)n(-c2ccc(Cl)cc2Cl)n1)N1CCOCC1	-18%	-3%	?	4%	-1	9
N#C/C(=C\c1ccc(-c2cccc([N+](=O)[O-])c2)o1)c1nnc(N2CCOCC2)n1-c1ccccc1	.	0%	-27%	.	-2	5
CCn1c(O)c(/C=C2\C=Nc3ccccc32)sc1=O	-10%	1%	-6%	-3%	34*	78*
CC(C)(C)c1ccc(C(=O)NN=C2CCCC2)cc1	4%	-3%	-26%	1%	9	13
O=C(Oc1c(Cl)cc(Cl)c2ccccc12)N1CCCC1	-8%	0%	1%	4%	-3	-14
COc1ccccc1NC(=O)c1cc2cc(Br)ccc2cc1O	-26%	0%	?	6%	24*	85*
COCCN(C(=O)CSc1nnc(-c2ccccc2F)o1)c1c(N)n(Cc2ccccc2)c(=O)[nH]c1=O	9%	.	.	1%	.	.
O=C(NCc1ccccc1)C1CCCN(C(=O)Nc2ccccc2)C1 (stereo unspecified)	2%	-6%	3%	10%	11*	53
COc1ccc(CN2C(=O)c3cccnc3C2=O)cc1S(=O)(=O)NCc1ccco1	1%	1%	-1%	-4%	21*	51*
C[C@H](Cc1nc2c(cnn2-c2ccccc2Cl)c(=O)[nH]1)C(F)(F)F	.	.	0%	.	-5	-5
O=C(/C=C/c1ccco1)Nc1ccc(C(=O)N2CCOCC2)cc1	-10%	-7%	1%	-20%	12	26
COc1cccc(/C=N/Nc2ncnc(Cl)c2N)c1O	13%	-2%	?	-7%	55*	40*
O=C(NC1CCCCC1)C1COc2ccccc2O1 (stereo unspecified)	-8%	.	.	-2%	.	.
SMILES	RE007 growth inh	LmPK inhibitor	FBPA Giardia inh	TbPYK inhibitor	Cycloheximide cs	Shiga toxin inh
Cc1c(O)ccc(/C=N/Nc2ncccc2[N+](=O)[O-])c1O	?	-5%	16%	-13%	32*	141*
O=C(N/N=C/c1ccc(O)cc1)c1cncc(Br)c1	-11%	-9%	-4%	8%	11	21
COc1cccc(C(C)(O)c2nc(-c3cccc4cccnc34)cs2)c1 (stereo unspecified)	-9%[18.4 µM]	.	.	-4%	.	.
O=C(Nc1cccc(Br)c1)c1cccc(OC(=S)N2CCOCC2)c1	21%	-9%	.	2%	41*	44*
CCC(=O)n1nc(-c2ccc(OC)cc2)nc1NCc1cccs1	-7%	7%	-7%	2%	-4	5
O=C(CSc1cccc[n+]1[O-])c1ccccc1Br	22µM*	4%	-10%	2%	12	22
O=C(O)Cn1c(SCc2ccccc2)nc2ccccc21	30%	-3%	2%	-12%	-1	-12
Cc1ccc2c(=O)cc(C(=O)Nc3ccc(S(=O)(=O)N(C)c4ccccc4)cc3)oc2c1C	.	.	.	2%	.	.
Cn1c(=O)c2c(nc(Oc3ccccc3Cl)n2Cc2ccc(C#N)cc2)n(C)c1=O	.	.	.	1%	.	.
C/C(=N/NC(=O)c1ccc(Br)o1)c1cccc(NC(=O)c2ccc(F)cc2)c1	-2%	-9%	.	-4%	49*	120*
c1cncc(Nc2nc(-c3ccncc3)cs2)c1	7%	1%	4%	0%	1	-5
CCCS(=O)(=O)NC(=O)C1(C)CCCN(C(=O)c2ccc3ccccc3n2)C1 (stereo unspecified)	24%	.	.	1%	.	.
COc1ccc(C)cc1-n1nnc(C(=O)Nc2cccc(SC)c2)c1C	.	.	.	-10%	.	.
C(=N\Nc1nc(-c2ccccc2)cs1)/c1ccco1	-12%	0%	-16%	-27%	38*	61*
C/C(=N\OC(=O)c1ccc(C)cc1)c1sc(C)nc1C	30%	?	2%	-5%	32*	33
CCCCc1ccc(NC(=S)N2CCCC2)cc1	-32%	-2%	.	8%	48*	69*
CCN(CC(=O)Nc1c(F)cccc1F)C(=O)CSC(=S)N1CCCC1	-1%	.	.	-19%	.	.
COc1ccc(OCC(=O)N2CCc3ccccc32)c([N+](=O)[O-])c1	-1%	.	.	-2%	.	.
COC(=O)C1(C(=O)OC)C[C@H]2CON=C2[C@H]1c1ccccc1	.	.	0%	.	.	.
CCc1ccc(CN(C)C(=O)CCc2nnc(COc3ccccc3)o2)cc1	6%	2%	0%	7%	30*	81*
Cc1ccc(C)c(OCc2nc3ccccc3[nH]2)c1	?	0%	-4%	-8%	43*	88*
COc1cccc(CNc2ncc(Br)cc2Br)c1O	?	5%	0%[12.9 µM]	9%	66*	61*
O=C(CSc1nnc(NC(=O)c2ccccc2F)s1)Nc1ccccc1F	2%	-11%	3%	3%	35*	70*
Cc1cccc(-n2ncc3c(NCc4ccccc4)ncnc32)c1	16%	1%	-3%	5%	29*	+
